According to ChEMBL document CHEMBL4513216, “Probing the Open Global Health Chemical Diversity Library for Multistage-Active Starting Points for Next-Generation Antimalarials” (ACS Infect Dis, 2020):
The campaign covered roughly 65,000 compounds. About 2,100 (3.2%) showed an effect of 50% or more. The median lay at about -52%. The sample as a whole holds a higher share of strong results than the screen did.

Tested on: Plasmodium falciparum
Test: Screen against P. falciparum Asexual Blood Stage (ABS), at 5uM
Format: functional, Dd2
Conditions: tested at 5 uM

| Structure (SMILES) | INHIBITION [%] |
| --- | --- |
| CC(C)c1n[nH]c(C2CN(C(=O)Cn3ccccc3=O)CCO2)n1 (stereo unspecified) | -40.5 |
| Cc1cc(=O)n2nc(-c3cccs3)nc2n1CC(=O)NC(C)C | -10.8 |
| COc1ccccc1C(=O)N1CCNCC1C(N)=O (stereo unspecified) | -114 |
| CC(C)c1nnc(NC(=O)NCc2cccnc2NCCN(C)C)s1 | -89.9 |
| OC1(CN2CCCCC2)CCN(Cc2c[nH]c(CC3CCCC3)n2)C1 (stereo unspecified) | 54.6 |
| CCOc1ncccc1CNc1nnc(C)c(C)c1C#N | 60 |
| CCC(=O)Nc1ccc2c(c1)C1(CCOCC1)CN2CCOC | -59.9 |
| O=C(c1ccc[nH]1)N1C[C@H](OCc2ccccn2)[C@H]2COC[C@H]21 | -89.2 |
| CCc1nccn1-c1nccnc1C1CCN(C(=O)COC)CC1 | -25.8 |
| CC(NC(=O)N1CCN(c2cccs2)CC1)c1ccncc1 (stereo unspecified) | -28.9 |
| c1cnc(N2CCC3(CC2)CC(NCC2CC2)c2ccccc23)nc1 (stereo unspecified) | 54.2 |
| Cc1csc(N2CCCN(C3Cc4ccccc4C3)CC2)n1 | -1.32 |
| CC(C)Cc1ncc2c(n1)CN(c1nc3ccccc3cc1CO)C2 | -50 |
| O=C(CCN1C[C@H]2CC[C@@H]1C2)N1CCN(c2cccc(Cl)c2)C(=O)C1 | -40 |
| O=C(NCc1ccco1)[C@H]1CC[C@@H]2[C@@H](CCN2Cc2nccs2)O1 | -11.2 |
| CN([C@@H]1CC[C@@H](N2CCOCC2)[C@@H]1O)S(=O)(=O)c1ccccc1 | -97.1 |
| O=C(O)CCC(=O)N1CCN(CC2CC2)c2ncccc2C1 | -23.3 |
| NC(=O)c1cccc(C2CCN(c3ncccn3)CC2)n1 | -58 |
| CN1CCCCCC1C(=O)N1CCN(c2ccccc2C#N)CC1 (stereo unspecified) | 60.4 |
| CNc1cc(-c2ccc(COCCN)cc2)c2cc[nH]c2n1 | 2.35 |
| CCC[C@@H]1CN(C(=O)c2ccccc2-c2ccccc2)C[C@H]1N(C)C | 22.2 |
| O=C(c1cc(-c2ccn(CC3CC3)n2)n2ccccc12)N1CCCO1 | -84.4 |

| Structure (SMILES) | INHIBITION [%] |
| --- | --- |
| COc1ccc(S(=O)(=O)NC(=O)COc2ccc3c(c2)CCC3)cc1 | -119 |
| Cc1ccc(CNC(c2ccccc2)c2nccn2C)cc1 (stereo unspecified) | -267 |
| Cc1ncnc2c1CCN(S(=O)(=O)C1CC1)CC2 | -47.1 |
| Cc1ncsc1C(=O)NC1CCN(Cc2ccc(C(F)(F)F)cc2)CC1 | -104 |
| COc1c(CNC2CCCOc3ccccc32)c(C(C)C)nn1C (stereo unspecified) | 52.2 |
| Cc1cccc(C)c1NC(=O)c1cccc(CN2CCCC2C)c1 (stereo unspecified) | 49.8 |
| Cc1nn(C)c(N2CCOCC2)c1CNCc1ccc(Cl)s1 | 53 |
| O=C(c1ccsc1)N1C[C@H]2CCC[C@@]2(COCc2cccnc2)C1 | -29.9 |
| NC(=O)C(c1ccc(F)cc1)N1CCN(CCO)CC1 (stereo unspecified) | -133 |
| COc1ccc(C(C)NCc2ccc(OC)c(OC)c2OC)cc1F (stereo unspecified) | 36 |
| CN(C)C(=O)[C@@]12CCO[C@@H]1CCN(Cc1ccc3c(c1)OCO3)C2 | -52.2 |
| Cc1cnc(C)c(Oc2ccc(Cl)c(CN3CCCC3)c2Cl)n1 | -31.4 |
| CNC(=O)c1nc(COc2ccc3c(c2)OCO3)no1 | -139 |
| Cc1ccc(C(CNCc2nccn2C)N2CCOCC2)s1 (stereo unspecified) | -28.6 |
| O=C(NCCn1ccnc1)c1ccn(-c2cccc(F)c2)n1 | -1.32 |
| O=S(=O)(c1ccc(-c2cnco2)cc1)N1CCCC2(CCNCC2)CC1 | 8.22 |
| CN(C)CCn1c(=O)n(C)c(=O)c2ccccc21 | -7.78 |
| CS(=O)(=O)NCc1nnc2n1CCN(Cc1ccncc1)C2 | -3.62 |
| CC[C@H](C)[C@H](NC(=O)c1ccc(-n2cnnn2)cc1)C(=O)OC | -18.7 |
| N#CCCn1nc(C(F)(F)F)c2c1CCC2 | -74.2 |
| CCn1ncc2c1C(COCC1CC1)CN(c1ccc(C)nn1)C2 (stereo unspecified) | 40.1 |
| Cc1ccc(C)c(S(=O)(=O)N2CCN(C)C3(CCC(=O)N(C)CC3)C2)c1 (stereo unspecified) | -107 |

| Structure (SMILES) | INHIBITION [%] |
| --- | --- |
| Cc1n[nH]c(SCCNC2CCN(c3nc4ccccc4s3)CC2)n1 | -196 |
| CCO[C@H]1CC[C@H]2[C@@H]1OCCN2C(=O)COc1ccccc1 | -106 |
| CCC(CC)C(=O)NCC1(NC(C)c2ccccc2)CCOCC1 (stereo unspecified) | -6.09 |
| Cc1nc(COC(=O)c2cccc3c2OCCO3)no1 | -17 |
| CC(C)CN1CCn2c(nc3cc(C(=O)NC(C)C)ccc32)C1 | -53.7 |
| c1cc(CNCCc2cn3ccccc3n2)c2c(c1)OCCCO2 | -57.2 |
| CNCCCNc1nc(C2CCCC2)nc2c1cnn2C | -38.7 |
| CCOC(=O)C1CCN(C(=O)CN2CCCC2c2ccsc2)CC1 (stereo unspecified) | 50.9 |
| Cc1nc(CN(C)C2CCN(Cc3c(C)noc3C)C2)no1 (stereo unspecified) | -19.4 |
| CCOc1ccnc(N2CCCN(c3nc(C4CC4)ns3)CC2)n1 | 52.1 |
| Cc1nn(C)c(C)c1CNCc1cccnc1N1CCOCC1 | -43.9 |
| COc1ccc(OC)c(CNCc2c(C(C)C)nn(C)c2N(C)C)c1 | 69.3 |
| Cc1cnn(CC2CCN(CC(O)CN3CCC(C)CC3)CC2)c1 (stereo unspecified) | 63.8 |
| COCC(=O)N1Cc2ccnn2CC(COCCN(C)C)C1 (stereo unspecified) | -13.6 |
| Cc1nc2ccccc2nc1CN1CCCCC1Cn1cccn1 (stereo unspecified) | -78.3 |
| O=C1CC(CNc2cncc(Cl)n2)c2ccccc2N1 (stereo unspecified) | 66.1 |
| Cc1cc2ccccc2n1CCC(=O)N1CCC2(CC1)CNC(=O)C2 | -33.5 |
| Cn1nc(C(=O)NCc2cccnc2)c2c1CCS(=O)(=O)C2 | -148 |
| COc1ccc(C)cc1CN(Cc1ncc(C)o1)C1CCN(C)C1 (stereo unspecified) | 38.7 |
| Cc1cc(C)c(CCNC(=O)CN2CCCN(C(N)=O)CC2)c(C)c1 | -67.4 |
| Cc1[nH]c2ccc(Cl)cc2c1CCNc1ncnc2c1CCNC2 | 52 |
| CC(=O)N1CCN(CCNS(=O)(=O)c2cccc(F)c2)CC1 | -72.6 |

| Structure (SMILES) | INHIBITION [%] |
| --- | --- |
| Cc1ncc(CN2CCOCC2)c2cc(C(=O)c3ccc(Br)cc3)oc12 | -2.54 |
| O=C(NCCc1ccccc1F)NCC(O)c1cccc(F)c1 (stereo unspecified) | -156 |
| CCN1C(=O)CC(c2ccccc2)C12CCN(CC1CCOCC1)CC2 (stereo unspecified) | 50.3 |
| Fc1ccc(OCCNC2CCN(Cc3ccccn3)CC2)c(F)c1 | 69.8 |
| c1nc2n(c1CN1CCCC1)CCN(C1CCOCC1)CC2 | -7.43 |
| CCCC1CCCN(Cc2csc(-c3cnn(C)c3)n2)CC1 (stereo unspecified) | 54.1 |
| CCC(=O)c1ccc(Br)cc1NN1c2cc(Br)ccc2C(=O)C1(C)OC (stereo unspecified) | 43.1 |
| CCn1cc(CN2CCC(c3[nH]ncc3S(C)(=O)=O)C2)cn1 (stereo unspecified) | -44 |
| CCNc1cc2c(nn1)CCN(C(=O)c1ccnc(-n3ccnc3)c1)C2 | 43.9 |
| CNc1cncc(C2CCN(C(=O)c3coc(C)n3)CC2)n1 | -43 |
| COc1ccccc1N1CC(NC(=O)c2cc(C(C)C)nn2C)CC1=O (stereo unspecified) | -102 |
| COc1cccc(CN2CCCCC2c2n[nH]cc2-c2cc(C)no2)c1 (stereo unspecified) | 35.3 |
| CCCc1cc(N2CCC(NCC3(O)CCCCC3)CC2)nc(C)n1 | 8.94 |
| NC(C(=O)N1CCSc2ccccc2C1)c1ccccc1 (stereo unspecified) | 60.9 |
| COc1ccc2[nH]nc(CN3CCC(C(=O)N4CCCCC4)CC3)c2c1 | 13.7 |
| CCOc1ccc(N(C)Cc2nnc(C3CC3)o2)cc1 | 61.5 |
| CC(C)n1c(=O)c2ccccc2n(CCN(C)C)c1=O | 36.1 |
| Fc1ccc(CN2C[C@@H]3OCCN(CC4CCCO4)[C@@H]3C2)cc1 (stereo partly specified) | -2.84 |
| O=C(CCN1CCCC(CC2CC2)(C(=O)O)C1)NC1CCCC1 (stereo unspecified) | -79.9 |
| CC(CNC(=O)c1ccc(Cl)cc1F)N1CCCC1 (stereo unspecified) | -2.96 |
| CC(O)Cc1cn(CC2CCN(c3nccc4occc34)CC2)nn1 (stereo unspecified) | -39.4 |
| CCN1CCC2(CC1)CC(COC)N(Cc1csc(C)n1)C2 (stereo unspecified) | -19.2 |

| Structure (SMILES) | INHIBITION [%] |
| --- | --- |
| Cc1cc(S(=O)(=O)N2CCC(N3CCC(O)C3)CC2)c(Cl)cc1Cl (stereo unspecified) | 69.3 |
| CS(=O)(=O)NC(=O)c1ccn(-c2ccccc2Cl)n1 | -38.1 |
| CCn1c(=NC(=O)CSCC(=O)Nc2nccs2)sc2ccccc21 | 32.3 |
| OCc1cc2ccccc2nc1N1CCCCC1 | -56.3 |
| Cc1nc(C2CN(Cc3scnc3C)CCO2)cc(N(C)C)n1 (stereo unspecified) | -79.5 |
| Cc1cnn(CC(=O)N2CCC(Nc3ccc(C)nn3)CC2)c1 | 56.7 |
| O=C(c1cscn1)N1CCC2(CCCN(CCOc3ccccc3)C2)C1 (stereo unspecified) | 53.5 |
| CC1=NN(CC(=O)N2CC[C@@H]3[C@@H](CCC(=O)N3CC(C)C)C2)CC1 | -127 |
| CCOCC1CN(C(=O)c2cccs2)Cc2cnn(CC3CC3)c21 (stereo unspecified) | 18.5 |
| Cc1nn(-c2ccccc2)c(C)c1-c1ccnc(N2CCCNCC2)n1 | 66.9 |
| CN1CCCN(c2nccc(-c3cc(C(=O)O)ccn3)n2)CC1 | -113 |
| CN1CCN(C[C@@H]2CN(C(=O)c3ccccc3C#N)C[C@@H]2CO)CC1 | -106 |
| Cc1cccc2c1OCCCC2NCc1nccn1Cc1ccccc1 (stereo unspecified) | 63.8 |
| c1cc(-c2c[nH]nc2C2CCCCC2)nc(N2CCCCCC2)n1 | 1.32 |
| Cc1cnn(CC2CCN(CC(O)COc3ccc(F)cc3)CC2)c1 (stereo unspecified) | -39.2 |
| CSCC[C@H](N)c1nnc(SCC(=O)Nc2ccc(Br)cc2)o1 | -102 |
| CN(C)C(=O)Cn1c2c(ccc1=O)CCN(Cc1cnn(C)c1)CC2 | -39.8 |
| Cc1nn(C)c(N2CCOCC2)c1CNC1CCc2cc(F)ccc21 (stereo unspecified) | 40.1 |
